Source: PubChem BioAssay (The Scripps Research Institute Molecular Screening Center)
Only some compounds are listed: those with a hit (about 1.1% of all), similar ones and a draw of the others.
HTR5A ag – counter-screen for OPRM1-OPRD1 agonists: human HTR5A agonism. P47898. HTR5A agonist assay, luminescence, cell-based. activation, % at 9.3 µM. actives 0.61% (n = 340,000). AID 504692; in the data active means activation mostly above about 9.5%, no sharp cut-off; inactive means mostly below about 7.6%;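 further: 0% = cells with vehicle only and 100% = reference agonist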
Target sequence (P47898 whole entry, looked up): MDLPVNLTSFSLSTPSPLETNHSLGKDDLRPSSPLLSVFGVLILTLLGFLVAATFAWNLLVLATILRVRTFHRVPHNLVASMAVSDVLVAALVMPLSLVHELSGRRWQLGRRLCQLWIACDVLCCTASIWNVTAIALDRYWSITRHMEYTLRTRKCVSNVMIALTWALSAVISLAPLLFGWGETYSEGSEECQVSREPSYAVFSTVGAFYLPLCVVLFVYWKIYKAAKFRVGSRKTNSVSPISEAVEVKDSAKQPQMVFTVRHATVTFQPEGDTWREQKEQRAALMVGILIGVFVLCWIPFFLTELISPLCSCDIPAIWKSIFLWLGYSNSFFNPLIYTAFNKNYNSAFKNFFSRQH
OPRM1-OPRD1 inv – inverse agonists of human mu-delta opioid receptor heterodimerization | actives 0.21% (n = 340,000) | AID 504357 | cell-based MOR-DOR heterodimer luminescence, inverse agonism | inhibition, % at 9.3 µM | P35372+P41143; in the data active means inhibition above about 22%, passing the limit was not always enough;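 further: 0% = cells with DMSO and 100% = wells without cells with DMSO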
OPRM1-OPRD1 ag – OPRM1-OPRD1 heterodimerization agonism | actives 0.3% (n = 340,000) | activation, % at 9.3 µM | P35372+P41143 | cells, luminescence | AID 504326;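 further: 0% = vehicle-treated cells and 100% = reference agonist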
HTR5A inv ctr – counter-screen for OPRM1-OPRD1 inverse agonists: human HTR5A inverse agonism | actives 0.083% (n = 340,000) | HTR5A cell line, luminescence | inhibition, % at 9.3 µM; in the data active means inhibition mostly above about 23%, no sharp cut-off; inactive means mostly below about 18%;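 further: 0% = cells with DMSO and 100% = no-cell wells with DMSO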
OPRM1-D1 ag cf – OPRM1-OPRD1 heterodimer agonism, confirmation | shares compounds with OPRM1-OPRD1 ag | cells, MOR-DOR heterodimerization, luminescence complementation | activation, % at 9.3 µM | actives 45% (n = 830);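 further: 0% = vehicle-treated cells and 100% = reference agonist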
HTR5A ag ctr2 – HTR5A agonism, opioid heterodimer counter-screen; activation, % at 9.3 µM; HTR5A agonist counterscreen, cell luminescence; actives 8% (n = 830); shares compounds with OPRM1-OPRD1 ag; in the data active means activation above about 17%;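 further: 0% = vehicle-treated cells and 100% = reference agonist response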
MOR-DOR inv conf – OPRM1-OPRD1 heterodimer inverse agonism, confirmation | cells expressing OPRM1/OPRD1 heterodimer, luminescence | inhibition, % at 9.3 µM | shares compounds with OPRM1-OPRD1 inv | actives 20% (n = 580) | AID 504900; in the data active means inhibition above about 32%;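 further: 0% = cells with DMSO and 100% = wells lacking cells with DMSO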
HTR5A inv count – HTR5A inverse agonism, opioid heterodimer counter-screen; shares compounds with OPRM1-OPRD1 inv; HTR5A-expressing cells, luminescence; inhibition, % at 9.3 µM; 580 tested, under 10 active; call rule not given here;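 further: 0% = cells with DMSO and 100% = no-cell wells with DMSO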
Numbers without * were called inactive; i = inactive; nt = not tested or not shown. Unless noted, no stated cut-off is given here; in the data, active means activation above about 18%; inactive means the rest.

SMILES	HTR5A ag	OPRM1-OPRD1 inv	OPRM1-OPRD1 ag	HTR5A inv ctr	OPRM1-D1 ag cf	HTR5A ag ctr2	others
Cc1ccc2c(c1)CC1(CN2C)C(=O)NC(=O)N(CCc2ccccc2)C1=O (centres undefined)	5.3	7.9	-1.8	-14.6	nt	nt
C[C@@H]1O[C@@H](O[C@@H]2C=C3CCC4C(CC[C@]5(C)[C@@H](c6ccc(=O)oc6)CC[C@]45O)[C@@]3(C)CC2)[C@H](O)[C@H](O)[C@H]1O (some centres undefined)	29.8*	-381.5	70.6*	-106.5	33.8*	27.2*
CCc1cccc(CC)c1NC(=S)N1CC2CC(C1)c1cccc(=O)n1C2 (centres undefined)	0.3	4.3	-0.8	-28.5	nt	nt
O=C(CN1CCCCC1)c1cccc(Br)c1	-3.2	68.2*	-12.7	3.4	nt	nt	MOR-DOR inv conf=-444.2;HTR5A inv count=-13.3
COC(=O)C1=CO[C@@H](C)[C@@H]2CN(CCc3c[nH]c4ccccc34)CC[C@H]12	-8.1	i	91.6*	-12.6	122.8*	1.0
COC(=O)c1ccc(C(C(=O)NC2CCCCC2)N(CCN2CCOCC2)C(=O)Cc2cccs2)cc1 (centres undefined)	0.6	8.1	-1.7	33.8	nt	nt
CCC(COC(=O)c1cc(OC)c(OC)c(OC)c1)(c1ccccc1)N(C)C (centres undefined)	-4.7	-294.3	54.4*	16.7	50.7*	13.5
CC(C)(C)OC(=O)c1c(N)n(Cc2ccco2)c2nc3ccccc3nc12	0.9	40.4*	-6.8	20.4	nt	nt	MOR-DOR inv conf=96.0*;HTR5A inv count=17.2
O=C(C1CC(c2ccccc2O)=NO1)N1CCC2(CC1)OCCO2 (centres undefined)	-0.8	-13.0	2.4	-26.1	nt	nt
C=C(C)[C@@H]1[C@H]2OC(=O)[C@H]1[C@]1(O)C[C@H]3O[C@]34C(=O)O[C@H]2[C@]14C	0.3	3.8	-0.7	-1.1	nt	nt
c1ccc(C2(N3CCCCC3)CCCCC2)cc1	-7.7	i	373.9*	17.9	345.9*	-1.8
Cc1cc2c(cc1C)NP(=S)(c1ccccc1)N2	2.1	11.7	-2.7	-8.0	nt	nt
CCCCn1c(NS(=O)(=O)c2ccccc2)c(C(=O)OCC)c2nc3ccccc3nc21	-0.2	31.8*	-5.8	13.3	nt	nt	MOR-DOR inv conf=-16.0;HTR5A inv count=-14.2
CCC(=O)C(CCN1CCOCC1)(c1ccccc1)c1ccccc1	0.7	i	271.4*	2.8	250.2*	-1.1
COC1=CC2C3Cc4ccc(OC)c(O)c4C2(CCN3C)CC1=O (centres undefined)	8.2	3.1	-0.7	-20.2	nt	nt
CCC(=O)OC1(Cc2ccc(CC)cc2)CC(C)N(C)CC1C (centres undefined)	1.0	-105.8	20.2*	-44.2	1.7	1.3
C[C@]12CCC3C(CC[C@@H]4C[C@H](O)CC[C@]34C)C1CCC2=O (some centres undefined)	-0.6	-14.6	2.9	2.5	nt	nt
Cc1cccc(NC(=O)[C@@H](NC(=O)N2C[C@H]3C[C@@H](C2)c2cccc(=O)n2C3)C(C)C)c1	1.9	11.8	-2.3	-11.3	nt	nt
CCC(=O)OC1(c2cccc(C)c2)CC(C)N(C)CC1C (centres undefined)	-1.2	-313.3	64.2*	3.0	65.8*	-0.1
CN(C)C1(CNC(=O)Nc2ccc(Cl)c(Cl)c2)CCCCC1	7.1	-358.3	67.4*	-19.0	-0.8	-4.3
CC(=O)OC1CC[C@]2(C#N)[C@H]3CC[C@]4(C)[C@H](C5C=CC(=O)O5)CCC4(O)C3CCC2(O)C1 (some centres undefined)	18.7*	-245.8	51.4*	-69.3	17.9	21.1*
CCC(C)N1C(=O)NC(=O)C2(Cc3c(ccc4ccccc34)N(C)C2)C1=O (centres undefined)	13.5	-126.1	20.2*	-29.7	214.6*	-1.2
Clc1cccc(CNCCc2ccc3c(c2)OCO3)c1	-5.4	-11.0	2.4	19.1	nt	nt
COc1ccc2c(c1O)[C@]13CCN(C)[C@H](C2)[C@@H]1CCC(=O)C3	5.0	i	96.4*	-15.7	23.3*	-0.9
CC1OC(OC2CC(O)C3(CO)C4C(O)CC5(C)C(C6=CC(=O)OC6)CCC5(O)C4CCC3(O)C2)C(O)C(O)C1O (centres undefined)	26.1*	-403.7	80.0*	0.1	5.0	3.3
SMILES	HTR5A ag	OPRM1-OPRD1 inv	OPRM1-OPRD1 ag	HTR5A inv ctr	OPRM1-D1 ag cf	HTR5A ag ctr2	others
CC1(C)CC(CCNCc2ccc3c(c2)OCO3)(Cc2ccccc2)CCO1 (centres undefined)	-1.1	-162.8	30.9*	3.0	27.6*	-4.1
Cc1[nH]c2ccc(OCc3ccccc3)cc2c1CCN	0.9	12.1	-2.5	-3.2	nt	nt
CN(C)C(CNC(=O)Cc1ccc(Br)cc1)c1ccccc1 (centres undefined)	-0.6	i	141.4*	1.8	213.8*	-4.5
CC1[C@H]2Cc3ccc(O)cc3[C@]1(C)CCN2CCc1ccccc1 (some centres undefined)	-8.2	i	338.9*	18.9	315.0*	0.3
c1ccc(CNCCc2c[nH]c3ccccc23)cc1	11.5	-4.0	0.8	-18.6	nt	nt
CC1(C)CC(n2[nH]c(=O)c3c2NC(=O)CSC3c2ccccc2)CCO1 (centres undefined)	1.6	30.6*	-7.3	11.0	nt	nt	MOR-DOR inv conf=-1.9;HTR5A inv count=-15.5
COc1ccc2[nH]cc(CCN(C)C)c2c1	nt	7.5	-1.4	nt	nt	nt
CCC(=NCCCN(CC)CC)c1c(O)n(-c2ccccc2)c(=O)[nH]c1=O	0.3	8.0	-1.6	-10.1	nt	nt
COc1ccc(C(CNC(=O)CCc2ccsc2)N(C)C)cc1 (centres undefined)	2.0	i	404.6*	12.8	55.0*	-3.3
CC(Cc1ccccc1)NC(=O)Cc1ccc(N(C)C)cc1 (centres undefined)	1.1	6.5	-1.3	27.0	nt	nt
CN(C)CCSCc1nnc2n1-c1ccc(Cl)cc1C(c1ccccc1Cl)=NC2	-3.4	7.9	-1.6	-18.8	nt	nt
COC(=O)C1=COC(C)C2CN3CCC4(C(=O)Nc5ccccc54)C3CC12 (centres undefined)	1.4	3.8	-0.8	21.2	nt	nt
O=[N+]([O-])c1cc([As](=O)(O)c2ccc(O)c([N+](=O)[O-])c2)ccc1O	-0.4	18.3	-3.6	1.4	nt	nt
CCC(=O)OC1(c2ccccc2)C(C)CN(C)CC1C (centres undefined)	-3.3	-9.2	1.9	-3.0	nt	nt
